Screening results deposited in PubChem by National Center for Advancing Translational Sciences (NCATS).
The list is not random: actives were taken first. Their share in the collection is about 2.4%.
D2 ag-1: activates the human D2 dopamine receptor | P14416 | HEK293 T-REx D2 cells, calcium flux agonist mode | activation, % at 2 µM | actives 0.53% (n = 340,000) | AID 485358;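 active means activation over 3 SD above normal in the single-dose calcium agonist read, cut at about 30% in these data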
Target sequence (P14416 whole entry, looked up): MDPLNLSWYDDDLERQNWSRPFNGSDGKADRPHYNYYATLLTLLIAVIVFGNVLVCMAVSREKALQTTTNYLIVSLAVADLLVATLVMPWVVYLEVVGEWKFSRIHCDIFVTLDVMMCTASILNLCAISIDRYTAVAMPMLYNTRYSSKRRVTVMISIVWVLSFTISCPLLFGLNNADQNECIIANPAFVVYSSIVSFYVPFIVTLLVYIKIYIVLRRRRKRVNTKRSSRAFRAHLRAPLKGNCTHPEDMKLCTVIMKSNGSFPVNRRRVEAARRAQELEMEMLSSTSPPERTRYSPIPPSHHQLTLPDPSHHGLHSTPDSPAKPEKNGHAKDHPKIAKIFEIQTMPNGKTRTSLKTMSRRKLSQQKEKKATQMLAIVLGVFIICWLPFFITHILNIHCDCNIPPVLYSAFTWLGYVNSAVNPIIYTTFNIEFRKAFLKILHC
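Calcium-flux readout, 1 cycle/sec over 180 s following compound pin transfer, in inducible HEK293 Trex D2 cells (force-coupled); dopamine controls included. Positive calcium responses during this window marked compounds as potential agonists.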
D2 ag-2: human D2 receptor agonism in beta-arrestin assay | P14416 | DiscoveRx PathHunter D2 beta-arrestin, luminescence, 90 min; 100% = 57 uM dopamine signal | activation, % (test concentration not listed) | actives 0.084% (n = 360,000) | AID 624465; in the data active means activation above about 40%; inconclusive means between about 15% and that limit
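Agonist mode: compounds alone added to overnight-plated D2 PathHunter cells for 90 min at 37 C, with 57 uM final dopamine (EC100) defining full response. Beta-arrestin recruitment detected by chemiluminescent reagent, read after 1 h at ambient temperature.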
D2 PAM-1: positive allosteric modulators of human D2 dopamine receptor; potentiation, % at 10 µM; AID 485347; P14416; actives 0.34% (n = 340,000); HEK293 T-REx D2, calcium flux, EC20 dopamine potentiation;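 active means potentiation over 3 SD above the plate norm, cut at about 30% in these data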
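Calcium flux readout, no-wash dye, 1 read/s. Inducible HEK293 Trex D2 line, overnight 30 C. Compound alone 180 s (agonist flags), then EC20 dopamine, another 180 s to score potentiation.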
D2 PAM-2: human D2 receptor positive allosteric modulation. P14416. DiscoveRx D2 beta-arrestin cells, luminescence, 90 min; 100% = 57 uM dopamine signal. potentiation, % (no concentration beside the values). actives 0.23% (n = 360,000); in the data active means potentiation above about 50%; inconclusive means mostly about 30% to 49%
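PathHunter D2 cells, attached overnight at 37 deg C, received compound in DMSO plus dopamine at EC20 (50 nM final) for 90 min at 37 deg C. Beta-arrestin recruitment was read as luminescence after 1 h with detection reagent at ambient temperature.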
D2 antag: antagonists of human D2 dopamine receptor; HEK293 TREx D2 cells, calcium flux, dopamine EC80; inhibition, % at 10 µM; actives 2% (n = 340,000); in the data active means inhibition above about 30%; inactive means below that, where a call was filed
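In this primary screen, negative modulation is detected by tracking calcium flux after an EC80 dopamine challenge in inducible HEK293 T-REx D2 cells preexposed to test compound for 180 s.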
Large screens that a line does not name were inactive.

S=c1[nH]c(-c2ccccc2)cs1	none
CCc1ccc(-n2c(=O)c3c(C)c(C(=O)N(C)C)sc3n(CC(=O)NCC3CCCO3)c2=O)cc1 (stereo not drawn)	none
CCOc1cc(CNC(=O)c2cc(-c3ccccc3)n[nH]2)cc(OCC)c1OCC	none (no result: D2 ag-2, D2 PAM-2, D2 antag)
CN1CCN(C(=O)CSc2nc(-c3cccs3)ccc2C#N)CC1	D2 PAM-1 37.1
COc1ccc(N(CC(=O)Nc2cc(C)cc(C)c2)S(=O)(=O)c2ccccc2[N+](=O)[O-])c(OC)c1	D2 antag 53
C/C(=N\Nc1ccc(S(=O)(=O)Nc2ccccc2)cc1[N+](=O)[O-])c1ccncc1	none (no result: D2 ag-1, D2 ag-2, D2 PAM-2, D2 antag)
COc1ccc(Nc2nc(C)nc3sc4c(c23)CCC4)cc1O	none
Cc1cc(OCC(=O)Nc2cnn(CCCC(=O)O)c2)ccc1[N+](=O)[O-]	none
Cc1ccc(CCNC(=O)c2ccc(CS(=O)(=O)c3ccccc3C)o2)cc1	D2 PAM-1 47.1
Cc1ccc2nc(NC(=O)CSc3nccn3Cc3ccc(Cl)cc3)sc2c1	none (no result: D2 ag-2, D2 PAM-2, D2 antag)
Cc1noc(C)c1S(=O)(=O)N1CCC(C(=O)Nc2ccccn2)CC1	D2 PAM-1 34
CCNC(=S)NC1CC2CCCC(C1)N2Cc1ccco1 (stereo not drawn)	none
N/C(=N\OC(=O)c1ccc([N+](=O)[O-])cc1Cl)c1ccccn1	D2 ag-2 inconclusive
Cc1ccc(C(C(=O)NC2CCCCC2)N(Cc2ccco2)C(=O)Cc2c[nH]c3ccccc23)o1 (stereo not drawn)	D2 antag 36
Cn1c(SCc2ccc(Br)cc2)nc2ccccc2c1=O	none
CC(=O)c1c(N2CCCCC2)nc(=S)n(Cc2ccccc2)c1C	none
CN(C)CCCNc1oc(-c2ccccc2Cl)nc1S(=O)(=O)c1ccc(F)cc1	D2 antag 34
COc1ccc(OC)c(S(=O)(=O)N2CCN(CC(O)COc3ccccc3)CC2)c1 (stereo not drawn)	D2 antag 48
COc1ccccc1N1CCN(CCN(C(=O)C2CCCCC2)c2ccccn2)CC1	D2 antag 70
C=CCn1c(=S)[nH]c2scc(-c3ccc(C)o3)c2c1=O	D2 antag 32
O=C(CN(C(=O)c1csnn1)c1cccc(F)c1)NCc1ccc2c(c1)OCO2	D2 antag 42.3
O=C(CCN1CCN(C(c2ccccc2)c2ccccc2)CC1)N/N=C/c1ccc(O)cc1	none
COc1ccc(-n2cc(CNCCc3cscn3)c(-c3ccccc3Cl)n2)cc1	D2 antag 48
CS(=O)(=O)Nc1ccc2c(c1)OCC(=O)N2Cc1ccccc1	none
CC(=O)c1cccc(NC(=O)COC(=O)c2ccc3c(c2)OCCO3)c1	D2 antag 39
Cc1cccc2sc(NC(=O)Cn3cccc3)nc12	none
CC(Nc1oc(-c2ccco2)nc1C#N)c1ccccc1 (stereo not drawn)	none
CN1CCN(/C=N/C2=C(C#N)C(c3ccccc3)C3=C(CC(C)(C)CC3=O)O2)CC1 (stereo not drawn)	D2 PAM-1 36.4
O=S(=O)(Nn1cnnc1)c1ccccc1Cl	D2 antag 30.4
O=C(Oc1cccc(Oc2ccccc2)c1)N1CCOCC1	D2 antag 40.9
CN(C)CCNC(=O)c1cccc(NS(=O)(=O)c2ccc(Cl)c(Cl)c2)c1	D2 antag 35
Cc1ccc(NC(=O)N2CCCc3ccccc32)cc1C	none
Cc1ccc(NC(=O)C2C3C=CC4(O3)C2C(=O)N(CCCN2CCOCC2)C4C(=O)NC2CCCCC2)cc1Cl (stereo not drawn)	D2 antag 31
CN(C(=O)CCl)C1CCCc2ccccc21 (stereo not drawn)	D2 PAM-1 34
O=C(c1cncc(Br)c1)N1CCN(S(=O)(=O)c2ccccc2C(F)(F)F)CC1	D2 antag 40.4
O=C(NCCCc1ccccc1)c1ccc(F)cc1	none
O=C(c1ccccc1)c1ccc2nc(Nc3cc(Cl)ccc3O)c3nncn3c2c1	none (no result: D2 ag-2, D2 PAM-2, D2 antag)
CCOc1ccc(C(CC(=O)Nc2ccc(C(=O)OC)cc2)N2Cc3ccccc3C2=O)cc1OC (stereo not drawn)	none (no result: D2 ag-2, D2 PAM-2, D2 antag)
Cc1c(C)c2c(OCC(=O)NCc3ccco3)cc3c(c2oc1=O)CCC(C)(C)O3	D2 antag 30
CCC(C)c1ccccc1OCCCCN1CCCC1 (stereo not drawn)	D2 antag 64.7
COc1cc(C(=O)Nc2cc(S(C)(=O)=O)ccc2Cl)ccc1OCC(=O)N1CCOCC1	D2 antag 36
N#CC(c1ccccc1)C(CC(=NO)c1ccccc1)c1ccccc1 (stereo not drawn)	none (no result: D2 ag-1, D2 PAM-1, D2 antag)
Cc1ccc(CN2CC[C@H]3C=CCc4cccc(c43)C2)cc1	D2 antag 57
CN(C)CCOc1ccccc1-c1ccccc1	none (no result: D2 ag-1, D2 PAM-1, D2 antag)
COc1ccc(/C=C/C(=O)Nc2ccccc2C(=O)O)cc1	D2 antag 34
Cc1ccc2nc(NC(=O)C3CCN(S(=O)(=O)c4cc([N+](=O)[O-])ccc4Cl)CC3)sc2c1	D2 ag-2 inconclusive, D2 PAM-2 58.8
Cc1c(Cl)cccc1NC(=S)N1CCN(Cc2ccccc2)CC1	none
O=C(N/C=C/n1cnc2cc(C(F)(F)F)ccc21)c1ccccc1F	D2 PAM-1 83.2
CCCC(=O)NCC(c1ccc2c(c1)OCO2)N1CCOCC1 (stereo not drawn)	none (no result: D2 ag-2, D2 PAM-2, D2 antag)
Cc1cc(OC(C)C(=O)NC2CCN(Cc3ccccc3)CC2)c2c(C)cc(=O)oc2c1 (stereo not drawn)	D2 antag 73
CC(=O)c1ccc(S(=O)(=O)Nc2ccc(-c3cn4c(C)csc4n3)cc2)cc1	none (no result: D2 ag-1, D2 ag-2, D2 PAM-2, D2 antag)
CC(C)(C)CC(=O)Nc1nnc(SCC(=O)N2CCCCC2)s1	D2 PAM-1 32
CCS(=O)(=O)N1CCCC(C(=O)NC2CCCCC2C)C1 (stereo not drawn)	none
O=C(c1noc2c1CCCCC2)N1CCN(c2ccc(Cl)cc2)CC1	none (no result: D2 ag-2, D2 PAM-2, D2 antag)
c1ccc2nc(N3CCN(Cc4ccc5c(c4)OCO5)CC3)cnc2c1	none
Cn1c(N)c(C(=O)Nc2ccccc2)c(=O)[nH]c1=O	none (no result: D2 ag-1, D2 PAM-1, D2 antag)
Cn1c(CSCc2ccc(Cl)c(Cl)c2)nnc1SCC(=O)Nc1nccs1	D2 ag-2 inconclusive, D2 PAM-2 70
COC(=O)[C@]1(CC(C)C)N[C@H](c2ccc(SC3CCCCC3)c(OC)c2)[C@@H]2C(=O)N(C)C(=O)[C@@H]21	D2 PAM-1 32
O=C(O)CNC(=O)c1ccccc1NC(=O)c1ccco1	none
N#Cc1ccc(Cl)cc1NC(=O)CN1C(=O)C(=O)N(CCC2=CCCCC2)C1=O	none (no result: D2 ag-1, D2 PAM-1, D2 antag)
CCOc1ccc(C2c3c(oc4ccccc4c3=O)C(=O)N2Cc2ccc3c(c2)OCO3)cc1 (stereo not drawn)	none (no result: D2 ag-2, D2 PAM-2, D2 antag)
CN(C)CCOCCOc1ccccc1-c1ccccc1	none
